Laboratory results: PubChem BioAssay AID1159580 (chemical genetic matrix, 2015)
Several values for one entry are separate records, joined by “and”; a condition that tells them apart may be missing. Identical values can stand only once. Out of some 5,500 compounds screened, about 2,000 (36%) were called active. About 18% were inconclusive and are not listed. No stated cut-off is given here; in the data, active means normalized growth mostly below about 0.91 (no sharp cut-off); inconclusive means no clear call, values can overlap the other calls; inactive means mostly above about 0.92. Some of the results follow.

Assay: chemical genetic growth profiling, strain panel (AID 1159580);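 further: tested at 20 µM; growth read once vehicle control cultures reached saturation at 30 °C; 1 = growth at the plate median or of vehicle wells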
Conditions: S. cerevisiae deletion strains, growth OD

Measured: normalized growth

O=c1c(O)c(-c2ccccc2)oc2ccccc12
0.983 (inactive) and 0.617 (active): locus YJL095W, strain BCK1, stronger effect = lower value
active: locus YAL021C, strain ccr4, stronger effect = lower value 0.424 | locus YAL026C, strain drs2, stronger effect = lower value 0.17 | locus YAL030W, strain snc1, stronger effect = lower value 0.68 | locus YBL061C, strain skt5, stronger effect = lower value 0.578 | locus YBR009C, strain hhf1, stronger effect = lower value 0.61 | locus YBR023C, strain chs3, stronger effect = lower value 0.363 | locus YBR171W, strain sec66, stronger effect = lower value 0.815 | locus YBR231C, strain swc5, stronger effect = lower value 0.418 | locus YBR279W, strain paf1, stronger effect = lower value 0.447 | locus YCL011C, strain gbp2, stronger effect = lower value 0.51 | locus YCL016C, strain dcc1, stronger effect = lower value 0.628 | locus YCL061C, strain MRC1, stronger effect = lower value 0.527 | locus YCL069W, strain vba3, stronger effect = lower value 0.47 | locus YCR088W, strain abp1, stronger effect = lower value 0.654 | locus YDL005C, strain med2, stronger effect = lower value 0.855 | locus YDL040C, strain nat1, stronger effect = lower value 0.794 | locus YDR001C, strain nth1, stronger effect = lower value 0.651 | locus YDR069C, strain doa4, stronger effect = lower value 0.302 | locus YDR137W, strain rgp1, stronger effect = lower value 0.363 | locus YDR195W, strain ref2 1.17 [resistant] | locus YDR297W, strain sur2, stronger effect = lower value 0.709 | locus YDR334W, strain swr1, stronger effect = lower value 0.347 | locus YDR335W, strain msn5, stronger effect = lower value 0.608 | locus YDR392W, strain spt3, stronger effect = lower value 0.135 | locus YEL003W, strain gim4, stronger effect = lower value 0.595 | locus YEL037C, strain rad23, stronger effect = lower value 0.465 | locus YEL061C, strain CIN8 (second series), stronger effect = lower value 0.592 | locus YER015W, strain faa2, stronger effect = lower value 0.455 | locus YER016W, strain bim1, stronger effect = lower value 0.81 | locus YER111C, strain swi4, stronger effect = lower value 0.71 | locus YER155C, strain BEM2 (second series), stronger effect = lower value 0.602 | locus YFR010W, strain ubp6, stronger effect = lower value 0.291 | locus YGL167C, strain pmr1, stronger effect = lower value 0.834 | locus YGL173C, strain kem1, stronger effect = lower value 0.271 | locus YGL227W, strain vid30, stronger effect = lower value 0.771 | locus YGL240W, strain doc1, stronger effect = lower value 0.643 | locus YGL253W, strain hxk2, stronger effect = lower value 0.356 | locus YHR013C, strain ard1, stronger effect = lower value 0.219 | locus YHR027C, strain rpn1, stronger effect = lower value 0.268 | locus YHR079C, strain IRE1, stronger effect = lower value 0.812 | locus YHR142W, strain chs7, stronger effect = lower value 0.294 | locus YJL092W, strain hpr5, stronger effect = lower value 0.545 | locus YJL095W, strain BCK1 (second series), stronger effect = lower value 0.453 | locus YJL115W, strain asf1, stronger effect = lower value 0.616 | locus YJL129C, strain trk1, stronger effect = lower value 0.77 | locus YJL154C, strain vps35, stronger effect = lower value 0.752 | locus YJL164C, strain tpk1, stronger effect = lower value 0.333 | locus YJL166W, strain qcr8, stronger effect = lower value 0.355 | locus YJL187C, strain SWE1, stronger effect = lower value 0.758 | locus YJR066W, strain TOR1, stronger effect = lower value 0.766 | locus YKL160W, strain elf1, stronger effect = lower value 0.678 | locus YKR026C, strain gcn3, stronger effect = lower value 0.777 | locus YKR091W, strain srl3, stronger effect = lower value 0.82 | locus YLL001W, strain dnm1, stronger effect = lower value 0.512 | locus YLL026W, stronger effect = lower value 0.354 | locus YLL041C, strain sdh2, stronger effect = lower value 0.872 | locus YLR027C, strain aat2, stronger effect = lower value 0.681 | locus YLR113W, strain HOG1, stronger effect = lower value 0.851 | locus YLR221C, strain rsa3, stronger effect = lower value 0.612 | locus YLR258W, strain gsy2, stronger effect = lower value 0.655 | locus YLR262C, strain YPT6 (second series), stronger effect = lower value 0.228 | locus YLR320W, strain mms22, stronger effect = lower value 0.503 | locus YLR342W, strain FKS1, stronger effect = lower value 0.513 | locus YLR357W, strain rsc2, stronger effect = lower value 0.584 | locus YLR370C, strain arc18, stronger effect = lower value 0.364 | locus YLR384C, strain iki3, stronger effect = lower value 0.877 | locus YML120C, strain ndi1, stronger effect = lower value 0.844 | locus YMR058W, strain fet3, stronger effect = lower value 0.0896 | locus YMR129W, stronger effect = lower value 0.872 | locus YMR205C, strain PFK2, stronger effect = lower value 0.506 | locus YMR231W, strain pep5, stronger effect = lower value 0.128 | locus YNL071W, strain lat1, stronger effect = lower value 0.301 | locus YNL183C, strain NPR1, stronger effect = lower value 0.8 | locus YNL209W, strain ssb2, stronger effect = lower value 0.159 | locus YNL248C, strain rpa49, stronger effect = lower value 0.567 | locus YNL322C, strain KRE1 (second series), stronger effect = lower value 0.851 | locus YNR049C, strain mso1, stronger effect = lower value 0.616 | locus YOR001W, strain rrp6, stronger effect = lower value 0.805 | locus YOR070C, strain gyp1, stronger effect = lower value 0.561 | locus YOR080W, strain dia2, stronger effect = lower value 0.689 | locus YOR083W, strain WHI5, stronger effect = lower value 0.565 | locus YOR106W, strain vam3, stronger effect = lower value 0.163 | locus YOR231W, strain MKK1, stronger effect = lower value 0.834 | locus YOR265W, strain rbl2, stronger effect = lower value 0.467 | locus YOR270C, strain vph1, stronger effect = lower value 0.16 | locus YOR290C, strain snf2, stronger effect = lower value 0.589 | locus YPL051W, strain arl3, stronger effect = lower value 0.262 | locus YPL078C, strain atp4, stronger effect = lower value 0.553 | locus YPL106C, strain sse1, stronger effect = lower value 0.676 | locus YPL240C, strain hsp82, stronger effect = lower value 0.762
0.991 (inactive) and 0.591 (active): locus YHR030C, strain SLT2, stronger effect = lower value
inactive: locus YAL013W, strain DEP1, stronger effect = lower value 0.993 | locus YBR021W, strain FUR4, stronger effect = lower value 1.01 | locus YBR229C, strain ROT2, stronger effect = lower value 0.963 | locus YCL029C, strain bik1, stronger effect = lower value 0.983 | locus YDL035C, strain GPR1, stronger effect = lower value 0.985 | locus YDL074C, strain BRE1, stronger effect = lower value 1.01 | locus YDL101C, strain DUN1, stronger effect = lower value 0.997 | locus YDL185W, strain tfp1, stronger effect = lower value 0.974 | locus YDL192W, strain arf1, stronger effect = lower value 1 | locus YDR101C, strain arx1, stronger effect = lower value 1.03 | locus YDR150W, strain NUM1, stronger effect = lower value 0.993 | locus YDR159W, strain sac3, stronger effect = lower value 0.929 | locus YDR162C, strain NBP2, stronger effect = lower value 0.981 | locus YDR318W, strain mcm21, stronger effect = lower value 0.963 | locus YDR388W, stronger effect = lower value 0.994 | locus YDR502C, strain sam2, stronger effect = lower value 1.01 | locus YEL061C, strain CIN8, stronger effect = lower value 0.984 | locus YER110C, stronger effect = lower value 0.987 | locus YER155C, strain BEM2, stronger effect = lower value 0.999 | locus YER167W, strain BCK2, stronger effect = lower value 0.99 | locus YGL078C, strain dbp3, stronger effect = lower value 0.991 | locus YGL086W, strain mad1, stronger effect = lower value 1.04 | locus YGL248W, strain PDE1, stronger effect = lower value 0.986 | locus YGR078C, strain PAC10, stronger effect = lower value 0.991 | locus YGR135W, strain pre9, stronger effect = lower value 0.977 | locus YGR229C, strain SMI1, stronger effect = lower value 0.998 | locus YGR252W, strain gcn5, stronger effect = lower value 0.947 | locus YHR079C, strain IRE1 (second series), stronger effect = lower value 0.993 | locus YHR094C, strain hxt1, stronger effect = lower value 0.975 | locus YHR129C, strain ARP1, stronger effect = lower value 0.982 | locus YHR200W, strain rpn10, stronger effect = lower value 0.992 | locus YIL066C, strain RNR3, stronger effect = lower value 0.978 | locus YIL073C, strain SPO22, stronger effect = lower value 0.996 | locus YIL125W, strain kgd1, stronger effect = lower value 0.999 | locus YIR030C, strain dcg1, stronger effect = lower value 0.998 | locus YJL134W, strain LCB3, stronger effect = lower value 0.986 | locus YJL168C, strain set2, stronger effect = lower value 0.994 | locus YJL187C, strain SWE1 (second series), stronger effect = lower value 1.01 | locus YJR043C, strain POL32, stronger effect = lower value 0.981 | locus YJR075W, strain HOC1, stronger effect = lower value 0.982 | locus YKL009W, strain mrt4, stronger effect = lower value 0.988 | locus YKL068W, stronger effect = lower value 0.988 | locus YKL085W, strain MDH1 (second series), stronger effect = lower value 0.994 | locus YKL085W, strain MDH1, stronger effect = lower value 0.994 | locus YKR001C, strain vps1, stronger effect = lower value 1.02 | locus YLR039C, strain RIC1, stronger effect = lower value 1.01 | locus YLR058C, strain SHM2, stronger effect = lower value 0.977 | locus YLR102C, strain apc9, stronger effect = lower value 0.997 | locus YLR262C, strain YPT6, stronger effect = lower value 1 | locus YLR268W, strain sec22, stronger effect = lower value 1.03 | locus YLR330W, strain CHS5, stronger effect = lower value 0.997 | locus YLR342W, strain FKS1 (second series), stronger effect = lower value 1.01 | locus YLR371W, strain rom2, stronger effect = lower value 0.974 | locus YLR418C, strain cdc73, stronger effect = lower value 0.97 | locus YML016C, strain PPZ1, stronger effect = lower value 1 | locus YML032C, strain rad52, stronger effect = lower value 0.956 | locus YML124C, strain tub3, stronger effect = lower value 0.988 | locus YMR078C, strain ctf18, stronger effect = lower value 0.996 | locus YMR125W, strain sto1, stronger effect = lower value 0.933 | locus YMR223W, strain ubp8, stronger effect = lower value 0.965 | locus YMR307W, strain GAS1, stronger effect = lower value 0.963 | locus YNL067W, strain RPL9B, stronger effect = lower value 0.994 | locus YNL128W, strain TEP1, stronger effect = lower value 0.966 | locus YNL233W, strain BNI4, stronger effect = lower value 1.02 | locus YNL250W, strain rad50, stronger effect = lower value 0.975 | locus YNL271C, strain bni1, stronger effect = lower value 0.993 | locus YNL298W, strain CLA4, stronger effect = lower value 0.996 | locus YNL307C, strain MCK1, stronger effect = lower value 0.995 | locus YNR052C, strain pop2, stronger effect = lower value 0.959 | locus YOL006C, strain TOP1, stronger effect = lower value 1.06 | locus YOL012C, strain htz1 0.87 | locus YOL147C, strain pex11, stronger effect = lower value 0.996 | locus YOR061W, strain CKA2, stronger effect = lower value 0.966 | locus YOR069W, strain VPS5, stronger effect = lower value 0.999 | locus YOR136W, strain idh2, stronger effect = lower value 0.991 | locus YOR144C, strain elg1, stronger effect = lower value 0.982 | locus YOR184W, strain ser1, stronger effect = lower value 0.988 | locus YOR316C, strain cot1, stronger effect = lower value 0.986 | locus YPL256C, strain CLN2, stronger effect = lower value 0.886 | locus YPR119W, strain clb2, stronger effect = lower value 0.992 | locus YPR141C, strain kar3, stronger effect = lower value 0.993 | locus YPR163C, strain tif3, stronger effect = lower value 0.984 | locus YPR167C, strain met16, stronger effect = lower value 0.978 | strain wtn01, stronger effect = lower value 1.05
